Experiment [1] concerns the target Cell division control protein 42 homolog (Homo sapiens) (UniProt P60953). In words: activated mutant Cdc42 GTP-binding inhibitors, dose response, biochemical, multiplex bead flow cytometry, Bodipy-FL-GTP (AID 1333;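 active = fitted half-maximal concentration within the tested dose range, moderate curve steepness, a statistically real signal drop, and little compound fluorescence or tag-binding interference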). In general terms: A flow cytometer gives signals particle by particle.
Experiment [2] shares this target. In words: wildtype Cdc42 GTP-binding inhibitors, dose response, biochemical, multiplex bead flow cytometry, Bodipy-FL-GTP (AID 1334;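 active = fitted half-maximal concentration within the tested range, moderate curve steepness, significant signal drop, and little compound fluorescence or bead-linkage interference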). As to conditions: bead-based flow cytometry, Bodipy-FL-GTP binding to GST-Cdc42; at 100 µM (top of the series) unless noted.
Experiment [3] deals with GTPase HRas (Homo sapiens) (UniProt P01112). In words: inhibitors of GTP binding to wildtype Ras, dose response, biochemical, multiplex bead flow cytometry (AID 1335). Particulars: bead-based flow cytometry, Bodipy-GTP binding to GST-Ras; at 100 µM (top of the series) unless noted.
GTPase HRas (Homo sapiens), sequence (P01112 whole entry, looked up): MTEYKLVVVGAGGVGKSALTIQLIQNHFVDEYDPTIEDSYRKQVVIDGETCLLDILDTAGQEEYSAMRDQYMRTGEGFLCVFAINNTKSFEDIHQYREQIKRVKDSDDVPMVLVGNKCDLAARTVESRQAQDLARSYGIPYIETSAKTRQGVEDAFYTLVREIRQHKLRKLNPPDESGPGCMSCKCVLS
Experiment [4] concerns Ras-related protein Rab-7a (dog), GTP binding. In words: Rab7 GTP binding inhibitors, potency, dose response, biochemical, wildtype, multiplex bead flow cytometry (AID 1336; call rule not given here).
Experiment [5] addresses Ras-related C3 botulinum toxin substrate 1 (Homo sapiens) (UniProt P63000). Description: wildtype Rac1 GTP binding inhibitors, dose response, biochemical, multiplex bead flow cytometry (AID 1340;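 active = dose curve with midpoint inside tested range, moderate steepness, plateau gap beyond fit error, low compound glow and bead-link interference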). Particulars: GST-Rac1 beads, Bodipy-FL-GTP binding; at 100 µM (top of the series) unless noted.
Experiment [6] addresses GTPase HRas (Homo sapiens) (UniProt P01112). In words: activated Ras mutant GTP binding inhibitors, dose response, biochemical, multiplex bead flow cytometry (AID 1341;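 active = dose-response curve with midpoint inside the tested range, moderate steepness, significant amplitude and little compound fluorescence or bead-attachment interference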;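 also: GST-tagged constitutively activated Ras mutant immobilized on beads and multiplexed with other GTPases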).

We go through 15 compounds from PubChem BioAssay.

For part of these data: Measured potencies and affinities stand elsewhere. Active and inactive are the calls of the source.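 The calls were made as follows, unless noted: active = fitted half-maximal concentration within 10 nM to 100 µM, steepness 0.5 to 2, significant signal drop, low assay interference; inactive = the rest.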

Cell division control protein 42 homolog (Homo sapiens), sequence (P60953 whole entry, looked up): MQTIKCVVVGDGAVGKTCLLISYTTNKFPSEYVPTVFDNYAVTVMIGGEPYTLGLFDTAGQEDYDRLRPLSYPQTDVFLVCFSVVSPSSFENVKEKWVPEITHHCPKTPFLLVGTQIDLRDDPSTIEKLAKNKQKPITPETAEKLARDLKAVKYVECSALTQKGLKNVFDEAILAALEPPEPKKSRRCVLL

Consider `CCOC(=O)c1c2c3c(cccc3[nH]c1=O)C(=O)c1ccccc1-2`, for which the compound was called inactive in experiment [1], in experiment [4] and in experiment [6]. The same compound returned a fluorescence, percent of control (lower = inhibition) in experiment [2] of 35.5%. In experiment [3], this compound gave a GTP binding, percent of control of 77.9%. This compound also displayed a GTP binding signal, raw median fluorescence (lower = inhibition) (MCF (arbitrary fluorescence units)) in experiment [5] of 176.
For `COc1ccccc1CNCc1ccc(C(=O)O)s1`, the call in experiment [1], in experiment [4] and in experiment [6] was inactive. The same compound yielded a fluorescence, percent of control (lower = inhibition) in experiment [2] of 64.5%. Also, the GTP binding, percent of control in experiment [3] was determined as 87.8%. The compound further had a GTP binding signal, raw median fluorescence (lower = inhibition) (MCF (arbitrary fluorescence units)) in experiment [5] of 33.8.
Take `O=C(O)C1(NCc2ccc(F)cc2)CCCCC1`: the call in experiment [1], in experiment [4] and in experiment [6] was inactive. This compound gave a fluorescence, percent of control (lower = inhibition) in experiment [2] of 62.4%. Also, in experiment [3], the GTP binding, percent of control is 89.4%. In addition, the GTP binding signal, raw median fluorescence (lower = inhibition) (MCF (arbitrary fluorescence units)) in experiment [5] was determined as 33.6.
Take `Cc1nn(-c2ccc(F)cc2)c(Cl)c1/C=C(\CCC(=O)O)c1nc2ccccc2s1`: the compound was classed as inactive in experiment [1], in experiment [4] and in experiment [6]. In experiment [2], this compound displayed a fluorescence, percent of control (lower = inhibition) of 64.7%. Also, the GTP binding, percent of control in experiment [3] amounted to 53.6%. Further, the GTP binding signal, raw median fluorescence (lower = inhibition) (MCF (arbitrary fluorescence units)) in experiment [5] was 164.
With `COc1ccc2cc(C)c3nnc(SCc4cccnc4)n3c2c1`, the result in experiment [1], in experiment [4] and in experiment [6] was inactive. The compound also yielded a fluorescence, percent of control (lower = inhibition) in experiment [2] of 32.1%. Also, in experiment [3], the GTP binding, percent of control came out at 76.7%. In experiment [5], this compound yielded a GTP binding signal, raw median fluorescence (lower = inhibition) (MCF (arbitrary fluorescence units)) of 221.
Consider `COc1ccc(C(=O)NC(=S)N2CC(C)OC(C)C2)cc1` (stereo not given), for which the compound was called inactive in experiment [1], in experiment [4] and in experiment [6]. The compound further returned a fluorescence, percent of control (lower = inhibition) in experiment [2] of 54.3%. This compound yielded a GTP binding, percent of control in experiment [3] of 68.1%. In addition, the GTP binding signal, raw median fluorescence (lower = inhibition) (MCF (arbitrary fluorescence units)) in experiment [5] came out at 216.
For the compound `O=C(COc1cc(Cl)ccc1Cl)Nc1nnc(CC(=O)N2CCOCC2)s1`, the call in experiment [1], in experiment [4] and in experiment [6] was inactive. Besides, the fluorescence, percent of control (lower = inhibition) in experiment [2] was found to be 90.6%. For the same compound, in experiment [3], the GTP binding, percent of control turned out to be 152%. This compound came in with a GTP binding signal, raw median fluorescence (lower = inhibition) (MCF (arbitrary fluorescence units)) in experiment [5] of 178.
On to `Cc1ccc(CSc2nc3[nH]ncc3c(=O)[nH]2)cc1`, for which the call in experiment [1], in experiment [4] and in experiment [6] was inactive. In experiment [2], this compound registered a fluorescence, percent of control (lower = inhibition) of 37.4%. Further, the GTP binding, percent of control in experiment [3] is 80.6%. Also, the GTP binding signal, raw median fluorescence (lower = inhibition) (MCF (arbitrary fluorescence units)) in experiment [5] is 173.
Consider `CC(C)CCn1c(CN2CCN(Cc3ccccc3)CC2)nc2c1c(=O)n(C)c(=O)n2C`, for which the compound was called inactive in experiment [1], in experiment [4] and in experiment [6]. For the same compound, in experiment [2], the fluorescence, percent of control (lower = inhibition) is 89.2%. For the same compound, the GTP binding, percent of control in experiment [3] turned out to be 165%. In experiment [5], this compound showed a GTP binding signal, raw median fluorescence (lower = inhibition) (MCF (arbitrary fluorescence units)) of 178.
Regarding `Cc1c(CCC(=O)O)c(=O)oc2cc3occ(-c4ccc(F)cc4)c3cc12`, the result in experiment [1], in experiment [4] and in experiment [6] was inactive. Moreover, the fluorescence, percent of control (lower = inhibition) in experiment [2] is 29.1%. This compound gave a GTP binding, percent of control in experiment [3] of 72.6%. This compound came in with a GTP binding signal, raw median fluorescence (lower = inhibition) (MCF (arbitrary fluorescence units)) in experiment [5] of 160.
Regarding `CC1=CC(=O)C=C(C)C1=NOS(=O)(=O)c1ccccc1`, the call in experiment [1], in experiment [4] and in experiment [6] was inactive. In experiment [2], this compound came in with a fluorescence, percent of control (lower = inhibition) of 29.6%. In experiment [3], this compound registered a GTP binding, percent of control of 81.2%. The GTP binding signal, raw median fluorescence (lower = inhibition) (MCF (arbitrary fluorescence units)) in experiment [5] stood at 223.
On to `Cc1ccc(-c2nnc3c4ccccc4c(C)nn23)cc1S(=O)(=O)N1CCN(CCO)CC1`, for which the compound was called inactive in experiment [1], in experiment [4] and in experiment [6]. In experiment [2], this compound displayed a fluorescence, percent of control (lower = inhibition) of 38.3%. For the same compound, the GTP binding, percent of control in experiment [3] is 86.6%. In experiment [5], this compound yielded a GTP binding signal, raw median fluorescence (lower = inhibition) (MCF (arbitrary fluorescence units)) of 238.
`O=c1[nH]c(N/N=C\c2ccc3c(c2)OCO3)nc2ccccc12`: the compound was called inactive in experiment [1], in experiment [4] and in experiment [6]. In addition, the fluorescence, percent of control (lower = inhibition) in experiment [2] amounted to 80.8%. In experiment [3], the GTP binding, percent of control came to 118%. The compound further had a GTP binding signal, raw median fluorescence (lower = inhibition) (MCF (arbitrary fluorescence units)) in experiment [5] of 202.
On to `C=CCN1C(=O)/C(=C/c2ccc(N(C)C)cc2)S/C1=N\c1nnc(CC)s1`, for which the outcome in experiment [1], in experiment [4] and in experiment [6] was inactive. For the same compound, the fluorescence, percent of control (lower = inhibition) in experiment [2] came to 74.8%. Further, the GTP binding, percent of control in experiment [3] was 90.2%. Also, in experiment [5], the GTP binding signal, raw median fluorescence (lower = inhibition) (MCF (arbitrary fluorescence units)) was found to be 231.
Regarding `O=S1(=O)N=C(N(CCO)/N=C/c2ccccc2)c2ccccc21`, the call in experiment [1], in experiment [4] and in experiment [6] was inactive. The compound further displayed a fluorescence, percent of control (lower = inhibition) in experiment [2] of 31.3%. Besides, the GTP binding, percent of control in experiment [3] turned out to be 63.2%. The compound also yielded a GTP binding signal, raw median fluorescence (lower = inhibition) (MCF (arbitrary fluorescence units)) in experiment [5] of 139.
